# Screening results from PubChem.
# Cruzain inh noDet: qHTS Assay for Promiscuous and Specific Inhibitors of Cruzain (without detergent). Cruzipain (Trypanosoma cruzi), P25779. purified cruzain, Z-FR-AMC fluorescence, no detergent. Potency, µM, actives largely listed as inhibitors. 200,000 compounds, 2.3% hits. AID 1476, 2009; note: nearly all actives have a fitted effect of over 40% in size
# Target sequence (P25779 123-467 limits assumed): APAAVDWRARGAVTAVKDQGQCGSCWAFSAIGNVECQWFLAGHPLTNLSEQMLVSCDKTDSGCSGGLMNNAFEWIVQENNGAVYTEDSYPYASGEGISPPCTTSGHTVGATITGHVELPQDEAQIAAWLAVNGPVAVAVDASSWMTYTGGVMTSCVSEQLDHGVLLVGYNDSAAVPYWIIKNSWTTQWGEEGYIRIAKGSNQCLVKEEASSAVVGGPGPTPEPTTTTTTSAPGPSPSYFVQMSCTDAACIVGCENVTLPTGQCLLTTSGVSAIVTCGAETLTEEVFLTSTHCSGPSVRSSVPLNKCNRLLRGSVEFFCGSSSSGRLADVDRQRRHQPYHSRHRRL
#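 Detergent-free condition (0.00005% Triton X-100) in acetate buffer pH 5.5 with DTT. 1.5 nM enzyme and compound were pre-mixed 15 min, then 2 uM Z-FR-AMC substrate added; reaction progress from fluorescence change between first and third reads (60 s).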
# Cruzain Triton: qHTS Assay for Promiscuous and Specific Inhibitors of Cruzain (with detergent). Potency, µM, most hits filed as inhibitors. 200,000 compounds, 0.43% hits. AID 1478, 2009. purified cruzain, Z-FR-AMC fluorescence, 0.01% Triton; note: nearly all actives have a fitted effect of over 40% in size
#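 Sodium acetate buffer (100 mM, pH 5.5) containing 5 mM DTT and 0.01% Triton X-100 hosted 1.5 nM cruzain and test compound for 15 min at room temperature. Cleavage of 2 uM Z-FR-AMC was then tracked by fluorescence.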
# Hits are given with their value; n = inactive; u = inconclusive. A selection: hits, their analogues and other compounds. The true share with any hit is near 2.6%. Calls come from the whole dose curve; as a rule, active = well fitted curve in the direction sought with a large enough effect; inconclusive = small, poorly fitted or top-dose-only effect, or another doubt; inactive = no such curve, though single readings can be large; an effect the other way counts as inactive or inconclusive.
SMILES,Cruzain inh noDet,Cruzain Triton
O=c1cc(-c2ccccc2)oc2cc(O[C@@H]3O[C@H](CO)[C@@H](O)[C@H](O)[C@H]3O)c(O)c(O)c12,n,n
COC(=O)CSc1nnc([C@H](Cc2ccccc2)NC(=O)OC(C)(C)C)o1,n,n
Cc1ccc(S(=O)(=O)CC(=O)Nc2nc3c(C)cccc3s2)cc1,25.1µM,n
CN(C)c1ccc(NC(=O)c2cn(-c3ccccc3)nc2-c2cccs2)cc1,u,n
COc1ccc(-c2nn(-c3ccccc3)cc2/C=N/n2cnnc2)cc1OC,u,n
COc1ccccc1OCCn1c(NC(=O)c2ccccc2Cl)nc2ccccc21,20µM,n
CCC1CN(C(=O)Nc2ccccc2C(F)(F)F)c2ccccc2O1 (configuration not stated),n,n
COc1ccc(S(=O)(=O)c2c(Nc3c(C)cccc3C)sc(C(=O)c3ccc4c(c3)OCO4)c2N)cc1,7.9µM,n
N#Cc1c(N)nc(SCC(=O)NC2CCCCC2)c(C#N)c1-c1ccc(Cl)cc1,16µM,n
Cc1nc(N2CCOCC2)c2nc(-c3ccccc3)n(CC(C)(C)CN(C)C)c2n1,n,n
Cc1ccc(S(=O)(=O)Nc2ccc3nc(-c4cccc(Cl)c4)oc3c2)cc1,n,n
CCCOc1ccc(/C=N/Nc2ccccc2[N+](=O)[O-])c(OCCC)c1,u,n
Cc1nn(CCC(=O)N2CCN(c3ccccc3F)CC2)c(C)c1S(=O)(=O)N1CCCC1,u,n
O=C(CN(Cc1ccccc1)S(=O)(=O)c1ccc2c(c1)OCCO2)Nc1ccc2c(c1)OCCO2,20µM,n
COc1ccccc1CNC(=O)CC(c1ccc(OC)c(OC)c1)N1Cc2ccccc2C1=O (configuration not stated),n,n
O=C(COc1ccc2ccccc2c1)NC1CC(=O)N(c2cccc(F)c2)C1 (configuration not stated),n,n
COc1ccc(-c2nc3cnc(N4CCN(C)CC4)nc3n(CCc3ccccc3)c2=O)cc1,n,n
COCCNC(=O)CCCn1c(=O)c2ccccc2n(CC(=O)NCCC2=CCCCC2)c1=O,n,n
COc1ccc(C(=O)Nc2oc(-c3ccccc3)c(-c3ccccc3)c2C#N)cc1,32µM,n
CCOC(=O)c1cnc2ccc(C(=O)OC)cc2c1Nc1ccccc1CC,n,n
Cc1ccc(C(=O)COC(=O)CNC(=O)COc2ccccc2C)cc1C,u,16µM
COc1ccc(Cl)cc1NS(=O)(=O)c1ccc2c(c1)NC(=O)CC(=O)N2,n,n
O=C(COc1ccc2ccccc2c1)Nc1cccc(C(=O)Nc2ccccc2C(=O)O)c1,u,32µM
COC(=O)c1ccc(C(=O)NC(=S)Nc2nc3c(s2)CC(C)CC3)cc1 (configuration not stated),n,n
CCc1cc2c(=O)nc3n(c2s1)Cc1ccccc1/C3=C(/O)c1ccc(F)cc1,u,n
SMILES,Cruzain inh noDet,Cruzain Triton
N#Cc1c(SCc2ccccc2)sc(C(=O)c2ccccc2)c1N,n,n
Nc1c(C(=O)c2ccc3c(c2)OCO3)sc(Nc2ccccc2F)c1S(=O)(=O)c1ccccc1,u,n
COCCCNC(=O)CCCN1C(=O)CCn2nc(-c3cn(C)c4ccccc34)cc21,n,n
O=C(Cn1c(=O)nc(-c2ccccc2F)c2cc(Cl)ccc21)NCCCc1ccccc1,n,n
COc1ccccc1C(=O)NCCc1nc2ccccc2[nH]1,5.01µM,15.8µM
Cc1ccc(NC(=O)c2c(C)nc3sc(C(=O)Nc4ccc(F)cc4)c(N)c3c2-c2ccccc2Cl)c(C)c1,u,n
CC(NC(=O)c1ccc(F)cc1)c1nc2ccccc2n1Cc1ccccc1F (configuration not stated),n,n
Cc1onc(-c2ccccc2Cl)c1C(=O)Nc1nnc(-c2ccc(Cl)cc2Cl)s1,u,n
Cc1ccc(C)c(Nc2nc3c(S(=O)(=O)c4ccc(Br)cc4)nnn3c3ccsc23)c1,n,n
COC(=O)c1cc(Cl)ccc1NC(=O)CSc1ncc(S(=O)(=O)c2ccc(Br)cc2)c(=O)[nH]1,u,25µM
O=C(Cn1cc(SCc2ccccc2Cl)c2ccccc21)N1CCCCCC1,u,n
COc1cc(OC)c(NC(=O)c2nn(C)c3c2COc2ccccc2-3)cc1Cl,n,n
O=C(CNc1cc(S(=O)(=O)N2CCCC2)ccc1OCC(F)(F)F)Nc1ccc(SC(F)F)cc1,16µM,n
Cc1nc(N2CCOCC2)c2nc(-c3ccccc3)n(CCN3CCOCC3)c2n1,n,n
O=c1ccc2cc(OC3OC(CO)C(O)C(O)C3O)c(O)cc2o1 (configuration not stated),13µM,7.9µM
CCCCN(C)CCCNC(=O)c1cc(-c2ccc(Br)s2)nc2ccccc12,n,n
COc1ccc(-c2nn(-c3ccccc3)cc2/C=N/NC(N)=S)cc1OC,0.631µM,1.58µM
O=C(Nc1ccc2c(c1)CCC2)c1cc(S(=O)(=O)N2CCN(c3ccccc3)CC2)ccc1Cl,4µM,n
CCn1c(C)cc(/C=C2\NC(=O)N(CC(=O)Nc3cccc(C)c3)C2=O)c1C,u,n
O=C(CSc1ncnc2scc(-c3ccc(F)cc3)c12)c1ccc2c(c1)OCCO2,u,n
CC(=O)NCC(=O)OCC(=O)c1ccc(C)c(C)c1,n,n
CCC(=O)N1CCc2cc(CNC(=O)c3cccc(N(C)C)c3)ccc21,n,n
Cc1ccc([N+](=O)[O-])cc1NC(=O)c1ccc(-c2ccccc2)cc1,12.6µM,n
CCCCNc1nc(C)nc2c1nc(-c1ccccc1)n2CCN1CCCCC1,n,n
CCOc1ccccc1NC(=O)c1nn(C)c2c1CSc1ccccc1-2,n,n
SMILES,Cruzain inh noDet,Cruzain Triton
O=C(Nc1nc2c(Cl)cccc2s1)c1ccc(S(=O)(=O)N2CCc3ccccc32)cc1,3.2µM,n
CCCCOc1ccc(S(=O)(=O)Nc2ccc(-c3ccc(N4CCCCCC4)nn3)cc2)cc1,n,n
COc1cc(NC(=O)c2cc(-c3ccco3)on2)c(OC)cc1Cl,10µM,n
O=[N+]([O-])c1ccccc1N/N=C\c1ccccc1Cl,20µM,n
O=[N+]([O-])c1cc([N+](=O)[O-])c2ccccc2c1,n,n
CCNc1ncc2ncc(=O)n(Cc3ccc(F)cc3)c2n1,n,u
O=C(COC(=O)Cc1c(F)cccc1Cl)NCCC1=CCCCC1,n,n
Cc1ccc(C)c(N2CCN(S(=O)(=O)c3cc(C(=O)Nc4cc(Cl)cc(Cl)c4)ccc3F)CC2)c1,n,n
CCC1(C)Cc2ccccc2-c2c1c(=O)n(Cc1ccccc1)c1nnnn21 (configuration not stated),u,n
COc1ccc(-c2cn(-c3ccc(C)cc3)c(S(=O)(=O)CC(=O)Nc3ccccc3)n2)cc1,20µM,n
COc1cc(NS(=O)(=O)c2ccc(NC(=O)C(C)Oc3ccc(Cl)cc3Cl)cc2)nc(OC)n1 (configuration not stated),n,n
CCC1=C2CC[C@H]3C(=O)N(CC)C(=O)[C@H]3[C@H]2[C@@]2(C)C(=O)N(CC(=O)OC)C(=O)N2C1=O,n,n
O=C(NC(=S)Nc1nc2c(s1)CCCC2)c1ccc(C(=O)c2ccccc2)cc1,25µM,n
Cc1c(Cl)ccc2sc(NC(=O)c3ccc(S(=O)(=O)N4CCCc5ccccc54)cc3)nc12,u,n
CCN(CC)S(=O)(=O)c1ccc(C(=O)NCCSc2c[nH]c3ccccc23)cc1,n,n
COc1cccc(Nc2sc(C(=O)c3ccc4c(c3)OCO4)c(N)c2S(=O)(=O)c2ccccc2)c1,7.9µM,n
O=c1c2ccccc2oc2cc(O)c(C3COCC(CO)C(O)C(O)C3O)c(O)c12 (configuration not stated),n,n
